# Measurements: PubChem BioAssay AID720676 (National Center for Advancing Translational Sciences (NCATS), 2013)
# Records with an inconclusive call do not appear. Values without a mark were called inactive. Active and inactive are the calls of the source. The call rests on the fitted dose curve; in most records, active means well fitted curve in the direction sought with a large enough effect; inconclusive means small, poorly fitted or top-dose-only effect, or another doubt; inactive means no such curve, though single readings can be large or run the other way.
# Experiment: qHTS of small molecules that selectively kill Giardia lamblia: GS isolate Assay for SAR
# Conditions: Giardia lamblia GS isolate viability; series mostly up to 38.3 µM; activity change, negative = inhibition: at the top concentration
# From the text: Giardia lamblia is a human pathogen afflicting impoverished nations, and the most common cause of outbreaks of diarrhea in the United States. Giardia has been classified by the CDC as a category B bioterrorism organism. The favored anti giardiasis drugs in the US are metronidazole or tinidazole, compounds that have undesirable side effects. Moreover, increasing resistance to these drug regimens and recurrence remains a concern. It is thus clear that alternative drug treatments are needed.
# In collaboration with the University of Maryland (College Park), a bioluminescence Giardia viability assay based on the trophozoites' ATP content was developed. This assay is suitable for high throughput screening, and miniaturized the assay for compound screening in 1536-well plates. The Molecular Libraries Small Molecule Repository (MLSMR) was screened against this assay to find compounds that selectively kill Giardia trophozoites (AID 540267). Selected compounds were re-acquired to confirm their trophozoite toxicity activity (AID 588397) and lead chemotypes were identified for medicinal chemistry optimization. The data herein is the result of the first round of SAR for this project. Decrease in luminescence signal indicative of tropozoite growth inhibition (inhibitors) is the desired outcome for this assay.
# NIH Chemical Genomics Center [NCGC]
# NIH Molecular Libraries Probe Centers Network [MLPCN]
# Assay Submitter (PI): Osnat Herzberg, University of Maryland, College Park, MD.
# Giardia assay media was dispensed to an assay plate at 2 ul / well volume. Twenty-three nanoliter / well compounds were pinned into the plates using the Kalypsys robotic system. Giardia trophozoites were dispensed into the well at a concentration of 100 cells / well and incubated anaerobically at 37C for 48 hours. After compound incubation, 4 ul/ well ATPLite 1-Step luminescence assay detection reagent was and the plates were incubated at room temperature. After 30 min of incubation with the detection reagent, luminescence signal was obtained using the PerkinElmer ViewLux plate reader. Data was then processed and normalized to both positive and negative controls. Biosafety level 2 laboratory practices were observed throughout the duration of this screen.
Compound,"activity change, negative = inhibition",outcome
Cc1cc(C)nc(NC(=S)N2CCN(c3ncccc3C#N)CC2)c1,6.52%,
Cc1ccnc(NC(=S)N2CCCN(c3cccc(C(F)(F)F)c3)CC2)c1,-22.1%,
COc1cccc(NC(=S)N2CCN(c3cc(Cl)cc(Cl)c3)CC2)n1,11.5%,
CC(Cc1ccccc1)C(=O)Nc1ccc(Cl)cc1C(=O)O (stereo unspecified),-4.47%,
COc1ccnc(NC(=S)N2CCN(c3ccc(Cl)cc3Cl)CC2)c1,-24.1%,
Cc1ccnc(NC(=S)N2CC3CN(c4ncc(C(F)(F)F)cc4Cl)CC3C2)c1 (stereo unspecified),-29.8%,
COc1cccc(NC(=S)N2CCN(c3ccc(Cl)c(Cl)c3)CC2)n1,14.5%,
Cc1ccnc(NC(=S)N2CC3CN(c4cccc(C(F)(F)F)c4)CC3C2)c1 (stereo unspecified),17.6%,
COc1ccnc(NC(=S)N2CCN(c3ncc(C(F)(F)F)cc3Cl)CC2)c1,15.5% [at 37.9 µM],
Cc1cc(C)nc(NC(=S)N2CCN(c3ccc([N+](=O)[O-])cc3Cl)CC2)c1,-33.6%,
Cc1ccnc(NC(=S)N2CCCc3ccc(C(F)(F)F)cc32)c1,25.8% [at 37.9 µM],
S=C(Nc1cc(Cl)ccn1)N1CCN(c2cccc(Cl)c2Cl)CC1,17%,
Cc1ccnc(NC(=S)Nc2cccc(C(F)(F)F)c2)c1,12.3%,
Cc1nc(CN(C)c2ncnc3ccc(-c4ccc5[nH]ncc5c4)cc23)cs1,-56.4%,
Cc1cc(C)nc(NC(=S)N2CC3CN(c4ccc(Cl)cc4C(F)(F)F)CC3C2)c1 (stereo unspecified),-26.8%,
Cc1ccnc(N=C(N)N2CCN(c3cccc(C(F)(F)F)c3)CC2)c1,-7.19% [at 37.9 µM],
FC(F)(F)c1cccc(N2CCN(C(=S)Nc3cc(C(F)(F)F)ccn3)CC2)c1,20.9%,
FC(F)(F)c1cccc(N2CCN(C(=S)Nc3nccc4ccccc34)CC2)c1,,inactive
Cc1ccnc(NC(=S)N2CCN(c3cccc(C(F)(F)F)c3)CC2)c1,-32.4% [at 37.9 µM],
Cc1cc(C)nc(NC(=S)N2CCN(c3ccc(Cl)c(Cl)c3)CC2)c1,-30.3%,
Cc1cc(C)nc(NC(=S)N2CCN(c3ccc(Cl)cc3C(F)(F)F)CC2)c1,-7.54% [at 37.9 µM],
CSC(Cc1ccc(Cl)cc1)C(=O)Nc1ccc(Cl)cc1C(=O)O (stereo unspecified),-22.2%,
Cc1cc(C)nc(NC(=S)N2CCN(c3ccc(Cl)cc3Cl)CC2)c1,-6.72% [at 37.9 µM],
Cc1ccnc(NC(=S)N[C@@H]2CCN(c3cccc(C(F)(F)F)c3)C2)c1,23%,
COc1ccnc(NC(=S)N2CCN(c3cccc(Cl)c3Cl)CC2)c1,-19.6%,
FC(F)(F)c1cc(N2CCN(C(=S)Nc3cc(Cl)ccn3)CC2)cc(C(F)(F)F)c1,7.15%,
